The text below walks through data of PubChem BioAssay (NCI).

Assay [1] in a line: NCI Yeast Anticancer Drug Screen. Data for the rad50 strain (AID 155).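 Also: 0% = growth of vehicle-only cultures of the same strain.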 As to conditions: S. cerevisiae rad50 strain growth inhibition; at 50.0 µM; hits give high values. The gist of the method: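 DNA repair mutant yeast, compound exposure, growth read-out; inhibition is taken relative to vehicle.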
Assay [2] can be described thus: NCI Yeast Anticancer Drug Screen. Data for the mec2-1 strain (AID 157). The note with it: S. cerevisiae mec2-1 strain, at 50.0 µM, hits give high values. Put shortly: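 Readout is yeast growth inhibition, normalised to vehicle-treated controls, in the mec2-1 strain exposed to compound.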
A short description of assay [3]: NCI Yeast Anticancer Drug Screen. Data for the sgs1 mgt1 strain (AID 161).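 Also: 0% = growth of cultures given vehicle only.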 As to conditions: S. cerevisiae sgs1 mgt1 strain, at 50.0 µM, hits give high values. Put shortly:
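This yeast growth screen uses a strain with defined DNA-repair lesions; compound-treated growth is compared with vehicle-treated growth.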

The nature of assay [4]: NCI Yeast Anticancer Drug Screen. Data for the cln2 rad14 strain (AID 165).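 Also: 0% = growth equal to vehicle treated cultures.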 The note with it: S. cerevisiae cln2 rad14 strain, at 50.0 µM, hits give high values. Put shortly:
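Relative to vehicle controls, growth inhibition of compound-treated cln2 rad14 yeast was recorded.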

Assay [5] can be described thus: NCI Yeast Anticancer Drug Screen. Data for the bub3 strain (AID 167). The note with it: S. cerevisiae bub3 mutant strain, at 50.0 µM, hits give high values. The gist of the method: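 In this screen, a yeast mutant lacking normal mitotic checkpoint function is challenged with compound. Relative growth versus vehicle gives the inhibition value.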
A short description of assay [6]: NCI Yeast Anticancer Drug Screen. Data for the mlh1 rad18 strain (AID 175). As to conditions: S. cerevisiae mlh1 rad18 strain growth inhibition; at 50.0 µM; hits give high values. The gist of the method: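 Test agents were incubated with a yeast strain of defined genotype (DNA damage repair defect). Inhibition of growth was derived by comparison with vehicle-exposed cultures.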

The panel holds about 79,000 compounds, 15% with a hit somewhere; the sample as a whole holds those more often. A number with no mark means an inactive call. Active and inactive are the calls of the source. Rule as the data show it: active = growth inhibition above about 70%; inactive = the rest.

Take `CC(=S)NC(O)C(=O)c1ccccc1` (stereo unspecified): the growth inhibition in assay [1] was 9.85%; in assay [2], 12.8%; in assay [3], 45%; in assay [4], 8.6%; in assay [5] it was 45.2%; in assay [6] it was 6.45%.

On to `COc1cc(C(=O)C(O)c2cc(OC)c(OC)c(OC)c2)cc(OC)c1OC` (stereo unspecified), for which the growth inhibition was 18% in assay [1]; 11.2% in assay [2]; 11.1% in assay [3]; -13% in assay [4]; 2.95% in assay [5]; 28.3% in assay [6].

In the case of `CCOC(=O)c1c(NCCO)c(-c2ccccc2)c(=O)n2c1[nH]c1ccccc12`, the growth inhibition in assay [1] is 2.1%; in assay [2] it was 6.6%; in assay [3], 4.8%; in assay [4] it was -1%; in assay [5], -0.9%; in assay [6], 14.9%.

As for `CCCCC(=O)c1cc2ccccc2c2ccccc12`, the growth inhibition was -3.7% in assay [1]; -20.4% in assay [2]; 0.2% in assay [3]; -11.1% in assay [4]; 10.5% in assay [5]; 6.3% in assay [6].

Consider `C/C=C(\C)c1cc(=O)c2c(C)cc3c(c2o1)C(=O)c1c(OC)cccc1C3=O`, for which the growth inhibition is 14.2% in assay [1]; -14.8% in assay [2]; -1.05% in assay [3]; -4.65% in assay [4]; -6.95% in assay [5]; 23.9% in assay [6].

Take `Cc1cc(C(C)(C)C)nc(C(C)(C)C)c1`: the growth inhibition was 13.1% in assay [1]; 6.4% in assay [2]; 15.2% in assay [3]; -60.6% in assay [4]; 0.8% in assay [5]; -4.85% in assay [6].

Regarding `COc1cccc(-c2cc(=O)c3cc(Cl)cnc3[nH]2)c1`, the growth inhibition in assay [1] is 5.35%; in assay [2], 2.7%; in assay [3], 4.2%; in assay [4], 31.1%; in assay [5], 11.8%; in assay [6], 5.1%.

For `c1ccc(CNC2Cc3ccccc3C2)cc1`, the growth inhibition in assay [1] is 19.6%; in assay [2] it was -10.7%; in assay [3] it was 0.55%; in assay [4], -36.1%; in assay [5], -11.7%; in assay [6], -2.4%.

As for `COC(=O)c1c(C)cc(OC)c(C/C=C(\C)CCCc2coc(C=C(C)C)c2)c1OC`, the growth inhibition in assay [1] was 21%; in assay [2], 6.55%; in assay [3], 19%; in assay [4] it was 11.9%; in assay [5], 12.4%; in assay [6], 25%.

`CCOC(=O)N/N=C(/OCC)c1ccccc1`: the growth inhibition was 9.75% in assay [1]; 2.7% in assay [2]; -7.2% in assay [3]; 5.8% in assay [4]; 13.8% in assay [5]; 5.8% in assay [6].

Turning to `O=C(c1ccc2c(c1)OCO2)C(O)c1ccc(Cl)cc1` (stereo unspecified), the growth inhibition in assay [1] is 2.85%; in assay [2] it was 3.9%; in assay [3] it was 1.85%; in assay [4] it was -16.1%; in assay [5], -4.75%; in assay [6] it was 5%.

For the molecule `NCCNCc1ccncc1`, the growth inhibition is -38% in assay [1]; -41.5% in assay [2]; -58.5% in assay [3]; -11.3% in assay [4]; -47.2% in assay [5]; -27.2% in assay [6].

As to `CCCCc1nc(CCCC)nc(CCCC)n1`, the growth inhibition in assay [1] is -6.75%; in assay [2] it was -14.2%; in assay [3], -12.8%; in assay [4] it was -2.45%; in assay [5], -2.8%; in assay [6], 1.15%.

Consider `O=C1CCCC/C(=C/c2ccccc2)N1`, for which the growth inhibition was 4.45% in assay [1]; -7.2% in assay [2]; -6.7% in assay [3]; 12.8% in assay [4]; -21.8% in assay [5]; 7.85% in assay [6].

Take `NC1C2C=CC(C2)C1C(=O)O` (stereo unspecified): the growth inhibition in assay [1] is -0.65%; in assay [2], -0.25%; in assay [3] it was -50.4%; in assay [4] it was 4%; in assay [5], -26.6%; in assay [6] it was -17.3%.

Turning to `O=[N+]([O-])c1cc(Br)ccc1P(=O)(O)O`, the growth inhibition in assay [1] is 9.25%; in assay [2], 8.8%; in assay [3], -1.25%; in assay [4], 7.85%; in assay [5] it was 16.9%; in assay [6], -4.95%.

For the molecule `COC(=O)/C(=C\c1ccccc1N)c1cc2c(cc1Br)OCO2`, the growth inhibition in assay [1] is 84.2% (active); in assay [2], 40.2%; in assay [3], 82.4% (active); in assay [4] it was 41.4%; in assay [5], 44.3%; in assay [6] it was 68.1%.

For `CCCCCCCCCCCCOC1C(COCCN2CCCCC2)OC2OC(C)(C)OC21` (stereo unspecified), the growth inhibition in assay [1] was 92.6% (active); in assay [2] it was 93.4% (active); in assay [3] it was 89.7% (active); in assay [4] it was 90% (active); in assay [5], 88% (active); in assay [6], 90.2% (active).

As for `COCOc1ccc(C(=O)C(C)c2ccc(OCOC)cc2OCOC)c(O)c1` (stereo unspecified), the growth inhibition in assay [1] is 39.4%; in assay [2], 17.2%; in assay [3], 26.8%; in assay [4], 23.2%; in assay [5] it was 40.8%; in assay [6] it was 36.8%.

On to `N#CC(=O)Nc1cccc(Cl)c1`, for which the growth inhibition was -13.1% in assay [1]; -8.05% in assay [2]; -16.4% in assay [3]; -19.7% in assay [4]; -3.05% in assay [5]; -0.15% in assay [6].

As to `N#Cc1cc([N+](=O)[O-])ccc1NC(=O)C(=O)C(C(=O)/C=C/c1ccccc1)C1OC(=O)c2ccccc21` (stereo unspecified), the growth inhibition in assay [1] was -1.05%; in assay [2], -15.9%; in assay [3] it was -41.2%; in assay [4], 5.55%; in assay [5], -15.2%; in assay [6], 8.95%.
